Measurements as given in PubChem BioAssay AID1259324 (C. David Weaver Laboratory, Vanderbilt University, 2017).
In all, about 34,000 compounds went through this assay and fewer than 10 were called active.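 Rule for the calls: active = primary screen hit, no activity in plain HEK293 cells, and in GIRK2-only cells above 5% efficacy rising with concentration; inactive = the rest, including fluorescent compounds.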 A selection follows.

Target: G protein-activated inward rectifier potassium channel 2 (Homo sapiens) (UniProt P48051)
Experiment: GIRK2 activation atop partial GPCR stimulation – cell-based, HEK293, thallium flux, summary (AID 1259324)
Conditions: HEK293 GIRK2/NPY4 cells, thallium flux fluorescence

G protein-activated inward rectifier potassium channel 2 (Homo sapiens), sequence (P48051 whole entry, looked up): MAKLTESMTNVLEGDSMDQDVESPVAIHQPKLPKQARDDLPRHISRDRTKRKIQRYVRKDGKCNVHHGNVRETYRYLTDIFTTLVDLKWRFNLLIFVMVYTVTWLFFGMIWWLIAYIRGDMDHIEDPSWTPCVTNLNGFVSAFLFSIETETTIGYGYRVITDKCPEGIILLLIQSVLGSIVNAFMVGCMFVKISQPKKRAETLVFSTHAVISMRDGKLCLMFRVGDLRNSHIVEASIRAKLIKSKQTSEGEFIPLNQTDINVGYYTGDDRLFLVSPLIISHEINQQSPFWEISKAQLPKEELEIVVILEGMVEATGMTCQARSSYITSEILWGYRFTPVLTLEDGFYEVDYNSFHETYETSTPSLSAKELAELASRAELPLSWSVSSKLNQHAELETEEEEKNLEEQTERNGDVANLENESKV

outcome, inactive:
Cc1cc(-c2nnc(NC(=O)c3ccc(S(=O)(=O)N4CCCC4)cc3)o2)n(C)n1
COC(=O)c1ccc(OC)cc1CN1C(=O)N(c2cc(F)ccc2F)S(=O)(=O)c2ccccc21
Cc1ccc(Nc2ccc(NC(=O)c3ccc(Br)o3)cc2)nn1
Cc1csc(NC(=O)CSc2nc(=O)n(N3CCN(C)CC3)c3c2CCC3)n1
Cc1nnc(CNC(=O)C(C)n2nnc3ccccc3c2=O)o1 (stereo not given)
O=C(NCCN1CCOCC1)C(=O)NCC(F)(F)F
CC(=O)N1CCN(S(=O)(=O)c2ccc(C(=O)NCc3cccnc3)cc2)CC1
COc1cc(C(=O)Nc2ccc3c(c2)N(C(=O)C2CC2)CCC3)cc(OC)c1OC
CC(Sc1ccnc2c1c(=O)n(C)c(=O)n2C)C(=O)O (stereo not given)
Cn1nc(NC(=O)C(C)(C)Oc2ccc(Cl)cc2)c2c1NC(=O)CC2c1ccco1 (stereo not given)
CS(=O)(=O)c1ccc(NC(=O)c2ccc(Cl)c(S(=O)(=O)N3CCOCC3)c2)cc1
CCOC(=O)Nc1nc(CC(=O)Nc2ccc(OC)cc2)cs1
O=C(NCc1ccc(Cl)cc1)C(=O)NCC1CCN(C(=O)c2cccnc2)CC1
Cc1cc(S(=O)(=O)NCC(O)c2ccc(C(F)(F)F)cc2)ccc1F (stereo not given)
Cc1ccc(Oc2ccc(N(C)C(=O)c3cccc(F)c3)cc2)nn1
CCOc1ccc(-c2cc(=O)n(CCCC(=O)Nc3cc(C)ns3)cn2)cc1
Cc1noc(C)c1S(=O)(=O)N1CCN(Cc2nc(-c3ccco3)cs2)CC1
CC1CCN(c2oc(-c3ccc(S(=O)(=O)N(C)Cc4ccccc4)cc3)nc2C#N)CC1
O=C(NCC1CCN(S(=O)(=O)C2CC2)CC1)c1ccccn1
CCOC(=O)C(CC)Sc1ccnc2c1c(=O)n(C)c(=O)n2C (stereo not given)
CN1CCN(C(CNC(=O)C(=O)NCc2ccc(Cl)cc2)c2cccn2C)CC1 (stereo not given)
CCN1CCc2nc(-c3ccccc3)n(CC(=O)Nc3cccc(Cl)c3C)c(=O)c2C1
CC(C)C(=O)N1CCCc2ccc(NC(=O)C(=O)NCCCc3ccccc3)cc21
CCOc1ccc(NS(=O)(=O)c2cccc(OC)c2)cc1
COc1cc(S(=O)(=O)N2CCN(CCO)CC2)ccc1Cl
O=C(N1CCC(c2cccs2)CC1)C1(c2ccc(F)cc2)CC1
CS(=O)(=O)N1CCN(Cc2nnnn2-c2ccc(F)cc2)CC1
CCn1c(SCC(=O)N(C)c2ccccc2)nnc1-c1cn(C)nc1OC
O=C(NCCN1CCC(c2cccs2)CC1)C(=O)Nc1ccc2c(c1)OCO2
CCCNC(=O)C(=O)Nc1c2c(nn1C(C)(C)C)CSC2
O=C(Nc1ccc(Cl)cc1)N1CCC2(CC1)NC(=O)N(CCOc1ccccc1)C2=O
O=C(CCn1ccc(=O)[nH]c1=O)N1CCN(c2ccc(-c3ccccn3)nn2)CC1
Cn1cnc2cc(OC(=O)c3ccc(=O)[nH]n3)ccc21
O=C(Cc1ccc2c(c1)OCO2)Nc1nnc(-c2ccc(Br)s2)o1
CC1(C)Cc2cccc(OCCCS(=O)(=O)N3CCCCC3)c2O1
O=C(Cn1cnc(-c2cccs2)cc1=O)NCCOc1ccc(F)cc1
COC(=O)c1ccc(-c2csc(NC(=O)CS(=O)(=O)Cc3ccccc3)n2)cc1
Cc1cccc(C(=O)Nc2cc(-c3ccco3)nn2-c2nc(C)cc(=O)[nH]2)c1
CON(C)C(=O)C1CN(C(=O)c2cccs2)C1
COc1cn(CC(=O)Nc2ccc3c(c2)OCO3)c(CSc2ncccn2)cc1=O
CCOC(=O)C1CCN(C(=O)c2csc(Nc3ccccc3)n2)CC1
COc1ccc(CC(=O)NCCOc2ccc(F)cc2)cc1OC
CCOc1ccc2nc(NC(=O)c3ccc(S(=O)(=O)N(C)C)o3)sc2c1
O=c1[nH]c(SCc2nc(-c3cccc(C(F)(F)F)c3)no2)nc2ccsc12
COc1cc(N2CCN(S(C)(=O)=O)CC2)nc(OC)n1
CCC(CO)NC(=O)C(=O)Nc1c2c(nn1-c1ccccc1)CS(=O)(=O)C2 (stereo not given)
CN1CCN(C(CNS(=O)(=O)c2ccc(C(C)(C)C)cc2)c2cccn2C)CC1 (stereo not given)
COc1cccc(-n2nnnc2SCC(=O)Nc2ccccc2Cl)c1
COc1ccc(Cc2nnc(Nc3cc(C)ccc3C)[nH]c2=O)cc1
Cc1cc(=O)n(CC(=O)Nc2ccncc2)cn1
CCCCOc1ccc(C(=O)Nc2ccc3c(c2)CCC(=O)N3CCC)cc1
COc1cccc(C(=O)NCC2COC3(CCCCC3)O2)c1OC (stereo not given)
NC(=O)C1CCN(c2oc(-c3ccco3)nc2S(=O)(=O)c2ccc(Cl)cc2)CC1
Cc1nnc(NC(=O)CCn2cnc3c(cnn3-c3ccc(F)cc3)c2=O)s1
O=C(NCC(=O)N1CCOC(c2ccccc2)C1)C(=O)NCc1ccccc1Cl (stereo not given)
O=C(NCCc1ccc(F)cc1)c1cc(=O)c(OCc2ccccc2)co1 inactive; active
NC(=O)C1Cc2ccccc2N1C(=O)Nc1ccc2c(c1)OCO2 (stereo not given)
CCc1nnc(NC(=O)c2nnn(-c3ccc(Cl)cc3)c2C)s1
COc1ccc(NC(=O)C2CCCCC2)cc1N1CCCCC1=O
COCCNC(=O)c1ccc(Oc2c(C)oc3cc(OC)ccc3c2=O)cc1
CN(C(=O)c1cccc(F)c1)C1(C)CCS(=O)(=O)C1 (stereo not given)
Cc1cn2c3c(=O)n(C)c(=O)n(C)c3nc2n1CC(=O)c1ccc(Cl)cc1
Cc1cccc(NC(=O)c2ccc3nn(CC(=O)Nc4ccc(C)c(F)c4)c(=O)n3c2)c1
Cc1cccc(CC(=O)NCC2(c3cccs3)CCCC2)c1
CS(=O)(=O)N1CCC(CNC(=O)c2ccc(F)c(F)c2)CC1
O=C(NCCCN1CCCC1=O)C(=O)Nc1c2c(nn1-c1cccc(Cl)c1)CSC2
COc1ccc(S(=O)(=O)NCC(c2ccc(C)cc2)N2CCN(C)CC2)cc1OC (stereo not given)
Cc1nc(-c2cccs2)c(CCC(=O)N(C)C2CCS(=O)(=O)C2)s1 (stereo not given)
CNc1nn(CC(=O)Nc2ccc(C(C)=O)cc2)c(N)c1-c1nc(-c2ccc(C)cc2)no1
Cc1cc(-c2nnc(NC(=O)c3cccc(Oc4ccccc4)c3)o2)n(C)n1 inactive; active
COCC(C)(O)CNC(=O)Cc1cccc(C)c1 (stereo not given)
CN1CCOc2ccc(NC(=O)C3(c4ccc(F)cc4)CC3)cc2C1=O
O=c1oc(-c2ccncc2)nc2c(Cl)cccc12
O=C(Cn1nc(C2CC2)c2cnn(-c3ccc(F)cc3)c2c1=O)N1CCOCC1
COC(=O)c1ccc(C(=O)NCCCC(=O)Nc2cccc3cccnc23)cc1
CN(C)C(=O)C(NC(=O)OC(C)(C)C)c1ccccc1Cl (stereo not given)
CC(C)S(=O)(=O)c1ccc(CC(=O)NCc2n[nH]c(=O)c3ccccc23)cc1
O=C(c1ccc(N2CCCC2)nn1)N1CCN(C(=O)c2ccco2)CC1
O=C(c1ccc2c(c1)OCO2)N(Cc1ccsc1)Cc1ccccn1
CSc1nnc(CNC(=O)C23CC4CC(CC(C4)C2)C3)n1-c1ccccc1
Cc1ccc(S(=O)(=O)NCCNc2ccc(Nc3cccc(C)n3)nn2)c(C)c1
O=c1c2cn[nH]c2nc(SCc2nc(-c3ccccc3)no2)n1-c1ccccc1
O=C(Cc1cccc2ccccc12)NCCOc1ccc2c(c1)OCO2
Cc1cc(C)c2sc(N3CCN(C(=O)C4CCCN(S(C)(=O)=O)C4)CC3)nc2c1 (stereo not given)
COc1cccc(C(=O)Nc2ccc(N3CCCC3=O)c(OC)c2)c1
Cc1ccc(NC(=S)NC(=O)c2ccc(F)cc2)nc1
Cc1cc(C)n(S(=O)(=O)c2cccc(S(C)(=O)=O)c2)n1
COc1ccc(-c2cc3c(=O)n(Cc4nc(-c5ccc(OC)cc5OC)no4)ccn3n2)cc1
CSc1ccccc1C(=O)Nc1nnc(-c2cc(C)nn2C)o1
Cn1c(=O)c2c(nc3n(CC(=O)O)c(-c4ccccc4)cn23)n(C)c1=O
COc1nn(C)cc1-c1nnc(SCC(=O)N2CCCc3ccccc32)n1C
Cc1cccc(CS(=O)(=O)NCC2(O)CCc3ccccc32)c1 (stereo not given)
COC(=O)c1ccc(NC(=O)Cn2c(=O)n(C(C)C)c(=O)c3nscc32)cc1
NS(=O)(=O)c1ccc(NC(=O)c2ccc(=O)n(Cc3ccc(F)cc3)c2)cc1
CCOC(=O)Cc1csc(NC(=O)c2nc(-c3cnccn3)no2)n1
Cc1cccc(Nc2ccc(N3CCN(S(=O)(=O)c4cccs4)CC3)nn2)n1
COCCNC(=O)CCn1cnc2c(cnn2C(C)(C)C)c1=O
O=S(=O)(NCC#CCN1CCc2ccccc2C1)c1c(F)cccc1F
Cc1ccc(-c2ccc(=O)n(CCCC(=O)Nc3ccc(S(N)(=O)=O)cc3)n2)cc1
COc1cc(OC)cc(C(=O)N2CCc3cc(S(=O)(=O)NC4CCCC4)ccc32)c1
Cn1cccc1C(CNS(=O)(=O)c1ccc(F)cc1)N1CCOCC1 (stereo not given)
Cn1cccc(C(=O)N2CCC(c3nnc(-c4ccco4)s3)CC2)c1=O
O=C(NCC1(c2cccs2)CCOCC1)Nc1cccc(C(F)(F)F)c1
CC(=O)c1ccc(S(=O)(=O)N2CCC(c3nnc(C4CC4)o3)CC2)cc1
COc1ccc(Cl)cc1N1CC(c2nc(-c3ccccc3C)no2)CC1=O (stereo not given)
